Laboratory results: the supplement of paper PMC7335073
In all, about 4,100 sequences were measured (“relative CpG methylation activity (normalised to average over all NNNCGNNN flanks)”: median about 0.94, highest 2% from about 1.9 on). Shown is part of a subset that was picked to be rich in the highest values.

Target: DNMT3B catalytic domain (mouse) (UniProt O88509)
Test: relative CpG methylation activity (normalised to average over all NNNCGNNN flanks) (relative (1 = mean)); higher = more methylation of the central CpG
Conditions: system: in vitro, murine catalytic domain; CpG state: hemimethylated substrate pool; residues: 558-859
Protocol: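 Deep enzymology: a pool of dsDNA substrates with a central CpG flanked by 10 random nucleotides on each side was methylated by the murine DNMT3A or DNMT3B catalytic domain (0.8 mM SAM, 37 °C, 60 min). Methylation was then read out by hairpin ligation, bisulfite conversion and NGS. Values are the average methylation of each NNNCGNNN context (±3 flanks; the outer flanks are random and averaged over), normalised to the overall mean, so 1 = average activity.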

DNMT3B catalytic domain (mouse), sequence (O88509 558-859): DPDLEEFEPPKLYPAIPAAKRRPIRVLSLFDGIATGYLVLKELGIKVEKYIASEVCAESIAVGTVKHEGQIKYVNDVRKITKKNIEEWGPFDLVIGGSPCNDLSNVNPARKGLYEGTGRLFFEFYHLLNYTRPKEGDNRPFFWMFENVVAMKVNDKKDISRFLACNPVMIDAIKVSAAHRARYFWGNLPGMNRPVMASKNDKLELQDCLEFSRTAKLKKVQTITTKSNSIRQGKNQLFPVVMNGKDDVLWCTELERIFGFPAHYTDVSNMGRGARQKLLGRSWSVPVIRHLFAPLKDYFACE

Row | Sequence | relative CpG methylation activity
1 | GTTCGCAA | 0.436
2 | GTTCGGGT | 1.37
3 | ATTCGAGG | 1.29
4 | AAGCGTTT | 0.413
5 | TTCCGAGT | 1.83
6 | TTACGAGG | 1.8
7 | ACCCGATT | 1.41
8 | GGCCGTGG | 0.0382
9 | TCACGAGA | 1.96
10 | CCACGGCA | 1.74
11 | TATCGGAA | 0.708
12 | TTCCGGTA | 1.33
13 | TTTCGGCA | 1.69
14 | ATTCGGCG | 1.77
15 | TCTCGGTT | 0.917
16 | CCCCGAGA | 1.68
17 | CAACGAGA | 1.94
18 | ATACGGAG | 1.21
19 | CATCGGCA | 1.83
20 | ATTCGCAG | 0.453
21 | ATACGAAT | 1.64
22 | AGACGGCG | 1.94

Row | Sequence | relative CpG methylation activity
23 | ACACGGCC | 1.94
24 | CAGCGCTG | 0.635
25 | GTACGGGG | 1.6
26 | CTACGGTT | 1.76
27 | TTGCGGCC | 1.43
28 | GCACGTGG | 0.497
29 | CTACGGTC | 1.85
30 | TGGCGTGT | 0.0208
31 | TATCGGAT | 1.18
32 | TCACGAGT | 1.49
33 | TTACGGCC | 1.97
34 | TAGCGCCT | 0.72
35 | CCACGATA | 1.7
36 | TCCCGTTA | 0.532
37 | GTACGCCT | 1.73
38 | TTCCGAAG | 1.32
39 | CTCCGGTC | 1.8
40 | CTTCGAAA | 1.57
41 | GTACGGCT | 1.56
42 | CTACGAGT | 1.96
43 | TCTCGGCC | 1.96
44 | TAGCGCCC | 0.741

Row | Sequence | relative CpG methylation activity
45 | CTACGGGG | 1.9
46 | TATCGCAG | 0.473
47 | ACACGGGC | 1.54
48 | AGCCGAAA | 0.798
49 | CAACGGCA | 1.74
50 | TACCGTGT | 0.198
51 | AAACGGCT | 1.82
52 | CTACGAAC | 1.91
53 | CTACGATA | 1.97
54 | AGTCGTCA | 0.379
55 | CTACGGAG | 1.52
56 | TACCGCGG | 0.374
57 | CGACGGCG | 1.93
58 | ATCCGAAC | 1.63
59 | TTACGGGT | 1.83
60 | TCCCGAGC | 2.01
61 | TTCCGGCT | 1.61
62 | CCACGGCT | 1.89
63 | CCTCGGAC | 1.14
64 | TTACGAGT | 1.74
65 | ATTCGGGC | 1.72
